Results reported in the supplement of paper PMC9135407.
Counter-ions that a name gives are not always drawn.

Tested on: primary human hepatic stellate cells (donor 1)
Test: PSMB2 reference mRNA level vs DMSO (fold); higher = more PSMB2 expression
Conditions: 48 h
Procedure: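 Secondary qRT-PCR screen in primary human HSCs (donor 1), 384-well plates, with compounds dispensed in quadruplicate and incubated for 48 h. Cells-to-CT lysates were used for multiplexed TaqMan qPCR of ACTA2 or COL1A1 with PSMB2 as reference. Fold changes versus DMSO come from a linear model (Ct_gene ~ Ct_PSMB2 + plate + chemical). A hit is defined as COL1A1 and ACTA2 FC <0.5 (FDR <0.05) with PSMB2 between 0.2 and 2.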

SMILES | PSMB2 reference mRNA level
O=[N+]([O-])/C=C/c1ccc2c(c1)OCO2 (3.7 µM) | 1
CC[C@H]1CN2CCc3cc(OC)c(OC)cc3[C@@H]2C[C@@H]1C[C@H]1NCCc2cc(OC)c(OC)cc21 [Emetine] (12.0333 µM) | 0.628
CCCCCCCCCCCCCC(=O)O[C@@H]1[C@@H](C)[C@@]2(O)[C@@H](C=C(CO)C[C@]3(O)C(=O)C(C)=C[C@@H]23)[C@@H]2C(C)(C)[C@]12OC(C)=O [Phorbol 12-myristate 13-acetate] (27.0333 µM) | 0.829
CCN(CC)CCO[C@H]1CC[C@@]2(C)C(=CC[C@@H]3[C@@H]2CC[C@]2(C)C(=O)CC[C@@H]32)C1 (33.3333 µM) | 0.278
CO[C@H]1CC[C@@H](O[C@H]2C[C@H]([C@]3(C)CC[C@]4(C[C@H](O)[C@@H](C)[C@@H]([C@@H](C)/C=C(\C)C(=O)[C@H](C)C[C@H](C)C(=O)O)O4)O3)O[C@]3(O[C@@H]([C@H]4O[C@@](O)(CO)[C@H](C)C[C@@H]4C)C[C@@H]3C)[C@@H]2C)O[C@@H]1C [Nanchangmycin] (11.1 µM) | 0.936
CC(C(=O)OC1CC2CCC(C1)N2C)c1ccc(Br)cc1 (centres undefined) [PG-9 maleate] (33.3333 µM) | 1.01
C[C@@H]1O[C@@H](O[C@H]2C[C@@H](O)[C@]3(CO)[C@H]4[C@H](O)C[C@]5(C)[C@@H](C6=CC(=O)OC6)CC[C@]5(O)[C@@H]4CC[C@]3(O)C2)[C@H](O)[C@H](O)[C@H]1O [Ouabain] (33.3333 µM) | 1.24
C[C@H](N)Cn1ccc2cc(F)c(Cl)cc21 [Ro 60-0175 fumarate] (33.3333 µM) | 0.297
CC1=NCCc2c1[nH]c1cc(O)ccc21 [Harmalol hydrochloride dihydrate] (24.4333 µM) | 0.715
CC1=C(O)C(=O)C=C2C1=CC=C1[C@@]2(C)CC[C@@]2(C)[C@@H]3C[C@](C)(C(=O)O)CC[C@]3(C)CC[C@]12C [Celastrol] (3.33333 µM) | 0.633
CC1=C(CC/C(C)=C/CCC2=CC[C@H](C3=CC(=O)O[C@H]3O)O[C@H]2O)C(C)(C)CCC1 [Manoalide] (40 µM) | 1.84
CN1[C@@H]2CC[C@H]1C[C@@H](OC(c1ccc(F)cc1)c1ccc(F)cc1)C2 [3 α-Bis-(4-fluorophenyl) methoxytropane hydrochloride] (33.3333 µM) | 0.247
O=C1C2CCN(CC2)C1(CO)CO (90 µM) | 0.115
O=c1[nH]c2ccccc2n1C1CCN(CCCC(c2ccc(F)cc2)c2ccc(F)cc2)CC1 [Pimozide] (33.3333 µM) | 0.0111
COc1ccc2[nH]cc(C3=CCNCC3)c2c1 (33.3333 µM) | 1.01
Fc1cc(F)c2c(c1)[C@H]1C=CC[C@H]1C(c1cccnc1)N2 (some centres undefined) [Golgicide A] (33.3333 µM) | 0.431
C[C@]12CC[C@H](O)C[C@H]1CC[C@@H]1[C@@H]2CC[C@]2(C)[C@@H](C3=CC(=O)OC3)CC[C@]12O [Digitoxigenin] (33.3333 µM) | 0.954
CN(C(=O)Cc1ccc(Cl)c(Cl)c1)[C@H](CN1CCCC1)c1ccccc1 [ICI-199,441 hydrochloride] (33.3333 µM) | 0.128
COc1ccc2c(c[n+](C)c3c4cc5c(cc4ccc23)OCO5)c1OC (6.66667 µM) | 0.187
